CYP2C9 act – human CYP2C9 activators, primary screen, biochemical, luminescence; recombinant CYP2C9, luciferin-H conversion; stronger effect = higher value; factor 1 = untreated enzyme, 0 = blocked; AID 1024, 2008; activation factor at 5 µM; 96,000 tested, 1.4% active;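 active means activation factor of 2 or more for CYP2C9 at a 5 µM dose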
MRP reversal – reversal of MRP1-mediated doxorubicin resistance, primary screen, H69AR cells, doxorubicin co-treatment | H69AR cells + 2 uM doxorubicin, CellTiter-Glo, 72 h | differential viability (reversal), % at 10 µM | 85,000 tested, 0.04% active | AID 602, 2007;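 active means viability drop by adding the cancer drug above about 55%, with treated viability meeting a 40% cutoff, limit read from the data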;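 further: larger differential means the compound sensitizes cells more to doxorubicin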
CYP2C19 inhib – blockers of cytochrome P450 2C19 activity – biochemical, luminescence, ADME assay, primary screen; CYP2C19 Supersomes, luciferin-H EGE luminescence, 30 min; inhibition, % at 5 µM; 96,000 tested, 21% active; P33261; AID 778, 2007;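 active means CYP2C19 inhibition above a set limit at 5 µM in the primary screen, cut at about 50% in these data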
Target sequence (P33261 whole entry, looked up): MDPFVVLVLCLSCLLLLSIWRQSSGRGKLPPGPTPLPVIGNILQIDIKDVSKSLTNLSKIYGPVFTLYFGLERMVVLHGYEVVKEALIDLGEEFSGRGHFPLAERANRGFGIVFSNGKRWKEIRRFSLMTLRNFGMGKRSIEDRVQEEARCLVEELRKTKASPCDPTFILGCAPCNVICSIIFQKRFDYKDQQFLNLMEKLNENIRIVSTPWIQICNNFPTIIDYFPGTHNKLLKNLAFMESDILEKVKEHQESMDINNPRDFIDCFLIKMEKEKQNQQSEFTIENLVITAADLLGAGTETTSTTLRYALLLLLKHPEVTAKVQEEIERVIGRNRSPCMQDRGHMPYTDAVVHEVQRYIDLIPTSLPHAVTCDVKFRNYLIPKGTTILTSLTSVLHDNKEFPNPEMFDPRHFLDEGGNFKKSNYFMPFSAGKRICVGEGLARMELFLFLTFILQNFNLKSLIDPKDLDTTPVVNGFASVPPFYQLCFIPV
MRP-1 activ – H69AR viability gain despite doxorubicin, primary screen, MRP-1 activator project, H69AR cells, CellTiter-Glo; viability rescue; viability increase, % at 10 µM; 140,000 tested, 0.61% active; AID 799, 2007;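 active means viability gain under doxorubicin at or above a set limit, the compound median plus 3 SD, cut at about 4.7% in these data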;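 further: MRP-1 overexpressing cells given doxorubicin 25 µM after compound pretreatment; 18-22 h compound pretreatment then 72 h with doxorubicin before readout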
CYP2C19 act – human CYP2C19 activators, primary screen, biochemical, luminescence | 96,000 tested, under 10 active | AID 1025, 2008 | recombinant CYP2C19, luciferin-H EGE luminescence; stronger effect = higher value; 0 = fully inhibited enzyme, 1 = untreated enzyme | activation factor at 5 µM;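 active means activation factor of at least 2 at 5 µM in the primary screen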
CYP2C9 inhib – blockers of cytochrome P450 2C9 activity – biochemical, luminescence, ADME assay, primary screen; CYP2C9 Supersomes, luciferin-H conversion; inhibition, % at 5 µM; 96,000 tested, 20% active;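 active means blocking of liver enzyme CYP2C9 beyond about 50% at 5 µM, limit read from the data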
Each line names hits and unclear results; the compound was inactive in the other large screens. Rows were chosen to be rich in hits. Some 21% of all compounds tested hit in one or more screens of this group.

Nc1ccccc1-c1nc2ccccc2[nH]1	CYP2C9 inhib 56.2
CS(=O)(=O)Nc1ccccc1C(=O)Nc1ccc2c(c1)OCCO2	CYP2C9 inhib 73.4
CCOC(=O)c1cc(-c2ccccc2)sc1NC(=O)CCN1C(=O)c2ccccc2C1=O	none (no result: CYP2C9 act, MRP reversal, CYP2C19 inhib, CYP2C19 act, CYP2C9 inhib)
O=C(Nc1ccc(-c2nc3ccc(NC(=O)c4cccs4)cc3[nH]2)cc1)c1cccs1	none
CCC(C)OC(=O)C1=C(C)NC(=O)CC1c1ccccc1OC (stereo unspecified)	none
CCCCSc1nnc(-c2ccccc2N)c(=O)[nH]1	none (no result: MRP reversal)
CCOc1ccc(C(CCc2ccccc2)NC(=O)c2ccccc2)cc1OCC (stereo unspecified)	CYP2C19 inhib 76, CYP2C9 inhib 68 (no result: MRP reversal)
Cc1ccc2cc(C)c3nnc(SCC(=O)Nc4nc5c(s4)CCCC5)n3c2c1	CYP2C19 inhib 57, CYP2C9 inhib 61 (no result: MRP reversal)
COc1nc(-c2ccccc2)ccc1-c1noc(-c2ccccc2F)n1	none (no result: MRP reversal)
Cc1cccc(C)c1NC(=O)CSc1nnc(NC(=O)CN2CCOCC2)s1	none
COc1ccc(-c2noc(CCC(=O)N(C)c3cccc(C)c3)n2)cc1	CYP2C19 inhib 89, CYP2C9 inhib 83
CC(C)(C)c1ccc(OCCn2ccccc2=O)cc1	CYP2C19 inhib 70
O=C(NCC(=O)N(Cc1cccs1)C(C(=O)NC1CCCC1)c1ccncc1)c1ccco1 (stereo unspecified)	CYP2C19 inhib 61, CYP2C9 inhib 72
N#CC(Cc1ccc(OC(F)F)cc1)c1nc2ccccc2[nH]1 (stereo unspecified)	none (no result: CYP2C9 act, MRP reversal, CYP2C19 inhib, CYP2C19 act, CYP2C9 inhib)
Cc1ccc(N2C(=O)CC(Sc3ncn[nH]3)C2=O)cc1C (stereo unspecified)	none
CCn1c2ccccc2c2cc(C3C(C#N)=C(N)Oc4n[nH]c(COC)c43)ccc21 (stereo unspecified)	CYP2C9 inhib 59
CC(C)OC(=O)c1cccnc1N1CCN(c2ccc(F)cc2)CC1	CYP2C19 inhib 63 (no result: MRP reversal)
OCCNc1nc2ccc(Cl)cc2[nH]1	none
CC12CC(NC(=O)N1CCc1ccccc1)c1ccccc1O2 (stereo unspecified)	CYP2C19 inhib 79
CCOc1ccccc1NC(=S)NCc1ccco1	CYP2C19 inhib 87
CCN=C1SC(CC(=O)NCCc2ccc(OC)c(OC)c2)C(=O)N1CC (stereo unspecified)	none
OC1(c2cccc(F)c2)CCN(Cc2ccncc2)CC1	CYP2C19 inhib 65.0
CCCS(=O)(=O)c1nc(S(=O)(=O)c2ccc(C)cc2)c(NCc2ccco2)s1	none (no result: CYP2C9 act, MRP reversal, CYP2C19 inhib, CYP2C19 act, CYP2C9 inhib)
N#Cc1nc(COc2ccccc2)oc1N1CCOCC1	none
CCC1Oc2ccc(C)cc2N(CC(=O)NCCc2ccc(OC)c(OC)c2)C1=O (stereo unspecified)	none (no result: CYP2C9 act, CYP2C19 inhib, MRP-1 activ, CYP2C19 act, CYP2C9 inhib)
CCOC(=O)C1=NN(C(=O)c2ccc(C)cc2)C(O)(c2ccc(Cl)cc2)C1 (stereo unspecified)	CYP2C19 inhib 56 (no result: MRP reversal)
CCOc1cc(C(=S)N2CCCCC2)ccc1OCC(=O)NCc1ccccc1	CYP2C19 inhib 57.8, CYP2C9 inhib 82.8
COC(=O)c1c(Cl)c2n3ccccc3c(C)c(-c3ccccc3)c-2c1C(=O)OC	none (no result: CYP2C9 act, MRP reversal, CYP2C19 inhib, CYP2C19 act, CYP2C9 inhib)
O=C1CCc2cc(S(=O)(=O)N3CCCC3C(=O)NC3CCCCCCC3)ccc2N1 (stereo unspecified)	CYP2C9 inhib 81
CO/N=C/NC(=O)C1=NOC(CNc2ncc(C(F)(F)F)cc2Cl)C1 (stereo unspecified)	CYP2C19 inhib 74.8
CC(=O)Nc1ccc(S(=O)(=O)NCc2ccc3[nH]c(C)cc3c2)cc1	CYP2C9 inhib 85
Cc1nn(C)c(C)c1S(=O)(=O)N1CCC(C(=O)NCCC2=CCCCC2)CC1	CYP2C9 act 2.1
COc1ccc(NC(=O)CCCNS(=O)(=O)c2cccs2)cc1	CYP2C19 inhib 72
COc1ccc(OCC(=O)N/N=C/C=C/c2ccccc2)cc1	none (no result: CYP2C9 act, MRP reversal, CYP2C19 inhib, CYP2C19 act, CYP2C9 inhib)
O=C1C(c2ccc(F)cc2)N(Cc2ccc3c(c2)OCO3)C(=O)CN1C1CCCCCC1 (stereo unspecified)	CYP2C9 inhib 55.8
CC(C)C(NS(=O)(=O)c1cccs1)C(=O)NCc1ccc2c(c1)OCO2 (stereo unspecified)	CYP2C19 inhib 93.5, CYP2C9 inhib 83.6
CC(CN1CCCCC1)OC(=O)Cc1ccc(Cl)cc1 (stereo unspecified)	CYP2C19 inhib 60 (no result: MRP reversal)
CCN=C1SC(CC(=O)Nc2sc(C)c(C)c2C(=O)OC)C(=O)N1CC (stereo unspecified)	none
O=C(c1ccc(S(=O)(=O)N2CCCCC2)cc1)N1CCN(Cc2ccc3c(c2)OCO3)CC1	none
C=C(C)Cn1c(CCCNC(=O)CCC)nc2ccccc21	none
O=C(c1ccccc1F)N1CCN(c2cccc(C(F)(F)F)c2)CC1	CYP2C19 inhib 91, CYP2C9 inhib 63
CCOc1cc(C(=O)CCC(=O)OCC(=O)N2c3ccccc3NC(=O)C2(C)C)ccc1O	none (no result: MRP reversal)
CCNc1nc(SCc2ccccc2)nc(N2CCOCC2)n1	CYP2C19 inhib 82, CYP2C9 inhib 68
Cc1cc(NC(=O)CSc2nc(CC(C)(C)C)nc3c2c(=O)n(C)c(=O)n3C)no1	CYP2C9 inhib 63
CNc1ccccc1C(=O)OCC(=O)c1ccccc1	none (no result: CYP2C9 act, MRP reversal, CYP2C19 inhib, CYP2C19 act, CYP2C9 inhib)
O=S(=O)(CCc1nc2ccccc2s1)c1ccc(Cl)cc1	none
COc1ccc(C(=O)N2CCN=C2SCc2cccnc2)cc1OC	CYP2C19 inhib 82.8
Cc1ccc(C(=O)CSc2nnc(-c3ccccc3)o2)cc1	none (no result: CYP2C9 act, CYP2C19 inhib, CYP2C19 act, CYP2C9 inhib)
O=C(Nc1nc(-c2ccc(S(=O)(=O)N3CCCCCC3)cc2)cs1)c1cccs1	CYP2C9 inhib 53
COc1nc(C)nc2c1sc(=S)n2C	none (no result: MRP reversal)
COc1ccc(CCNc2cc(-c3ccccc3)nc3ncnn23)cc1	CYP2C9 inhib 56
COc1ccc(CCn2nnnc2C(CC(C)C)N2CCN(c3ncccn3)CC2)cc1OC (stereo unspecified)	CYP2C9 inhib 76.0
ClC(Br)=C(n1cnc2ccccc21)n1cnc2ccccc21	CYP2C19 inhib 75, CYP2C9 inhib 88
Cc1cc(C)cc(NC(=O)CSCc2nc3c(nnn3Cc3ccc(F)cc3)c(=O)[nH]2)c1	none (no result: CYP2C9 act, CYP2C19 inhib, MRP-1 activ, CYP2C19 act, CYP2C9 inhib)
O=c1[nH][nH]c(C(F)(F)F)c1C=Nc1ccccc1Cl	none (no result: MRP reversal)
CC1CCC(NC(=O)c2ccc(S(C)(=O)=O)cc2)CC1 (stereo unspecified)	none (no result: CYP2C9 act, MRP reversal, CYP2C19 inhib, CYP2C19 act, CYP2C9 inhib)
O=C(N/N=C/c1cccnc1)C(O)(c1ccccc1)c1ccccc1	none (no result: MRP reversal)
CCOC(=O)N1CCC(n2c(SCC(=O)NCc3ccccc3)nc3ccccc3c2=O)CC1	CYP2C19 inhib 60, CYP2C9 inhib 53
CCN(CC)S(=O)(=O)c1cccc(C(=O)OCC(=O)N2CC(=O)Nc3ccccc32)c1	CYP2C9 inhib 66 (no result: MRP reversal)
CCOc1cc(NC(=S)NCCCN2CCOCC2)c(OCC)cc1NC(=O)C1CC1	none (no result: CYP2C9 act, MRP reversal, CYP2C19 inhib, CYP2C19 act, CYP2C9 inhib)
Cc1cc(=O)oc(C)c1C(=O)n1nc(C)c2c1C[C@@H]1[C@H]2C1(C)C	CYP2C9 inhib 62

Screening data: PubChem, several laboratories
